Assay outcomes from PubChem.
EBV gp42 inh: blocks Epstein-Barr virus glycoprotein 42 binding. AID 1085. inhibition, % (tested at 21.74 µM). Fluorescence polarization binding assay, mP read-out. hit rate 0.42% among 220,000. Q1HVG2; in the data active = inhibition above about 50%
Bcl-xL primary: Bcl-xL (human) inhibition | Q07817 | GST-Bcl-xL / FITC-Bim BH3 peptide fluorescence polarization | inhibition, % at 10.9 µM | hit rate 0.7% among 320,000 | AID 2129;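 active = inhibition above the mean of all tested compounds plus 3 SD, cutoff set per campaign, cut at about 30% in these data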;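 also: 0% = DMSO wells and 100% = unlabeled Bim-BH3 peptide competitor; inhibitors lower millipolarization by displacing the labeled peptide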
GLD-1 RNA inh: GLD-1-TGE RNA interaction inhibition (C. elegans) | Q17339 | purified GLD-1 + fluorescein TGE RNA, fluorescence polarization | inhibition, % at 5.96 µM | hit rate 0.44% among 320,000;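 active = percent inhibition above a per-plate cutoff, the plate mean of test compounds plus 3 SD, cut at about 30% in these data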;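 also: 0% = DMSO wells with GLD-1 and probe and 100% = wells lacking GLD-1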
MEX-5 binding: C. elegans MEX-5 TCR-2 RNA binding activity; activity score (negative = inhibition of binding), % at 10 µM; hit rate 0.38% among 300,000; Q9XUB2; MEX-5/FITC-TCR2 RNA binding, fluorescence polarization; active compounds read low;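 active = inhibition past about -25% in most replicates, and total fluorescence under double the plate's negative control median, limit read from the data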;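 also: 0% = DMSO and -100% = 5 µM competing unlabeled TCR2 RNA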
Target sequence (Q9XUB2 whole entry, looked up): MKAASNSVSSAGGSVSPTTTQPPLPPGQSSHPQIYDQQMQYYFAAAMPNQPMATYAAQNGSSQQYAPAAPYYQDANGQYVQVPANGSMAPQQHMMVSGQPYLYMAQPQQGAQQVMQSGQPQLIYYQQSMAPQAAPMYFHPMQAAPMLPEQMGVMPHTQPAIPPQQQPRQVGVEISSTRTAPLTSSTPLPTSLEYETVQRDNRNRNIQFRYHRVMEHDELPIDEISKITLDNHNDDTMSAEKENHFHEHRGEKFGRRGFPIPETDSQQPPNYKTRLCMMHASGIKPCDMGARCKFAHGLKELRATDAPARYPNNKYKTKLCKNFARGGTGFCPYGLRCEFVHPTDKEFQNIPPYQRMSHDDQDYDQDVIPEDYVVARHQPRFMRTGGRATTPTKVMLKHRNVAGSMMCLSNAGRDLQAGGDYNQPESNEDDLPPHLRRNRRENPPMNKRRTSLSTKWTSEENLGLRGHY
E coli Lon inh: inhibits E. coli Lon protease; inhibition, % at 7.94 µM; hit rate 0.42% among 360,000; P0A9M0; purified E. coli Lon protease, fluorescence polarization; in the data active = inhibition above about 13%, passing the limit was not always enough;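 also: 0% = enzyme with probe and DMSO and 100% = no enzyme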
MCL1-BIM inh: disrupts human MCL1 binding to BIM-BH3 peptide. GST-MCL1 / FITC-Bim-BH3 fluorescence polarization. inhibition, % at 10.9 µM. Q07820. hit rate 0.68% among 320,000;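 active = inhibition above the mean inhibition of all tested compounds plus 3 SD, set per campaign, cut at about 40% in these data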;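 also: 0% = DMSO wells and 100% = unlabeled Bim-BH3 peptide control; higher means more loss of mP so more displacement of Bim peptide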
Active calls of the source: *; i = inactive; ? = inconclusive; . = no result given. An excerpt weighted towards active compounds, which were near 1.5% of everything screened.

SMILES	EBV gp42 inh	Bcl-xL primary	GLD-1 RNA inh	MEX-5 binding	E coli Lon inh	MCL1-BIM inh
CN1/C(=C\C=C2/SC(=S)NC2=O)C(C)(C)c2ccccc21	-155	37*	-101	22	i	-13
O=C(c1ccccc1)c1ccc2c(c1)OCCOCCOCCO2	4	0	4	-2	-5	-4
COc1ccc(NC(=O)CN(C)C(C)C(=O)NC(=O)NC2CCCCC2)cc1 (stereo unspecified)	.	-6	3	1	5	-8
CCN(CC(=O)Nc1c(C(=O)OC)[nH]c2ccccc12)c1ccc2c(c1)OCO2	3	44*	3	-6	10	37
c1ccc(-c2nc(-c3ccco3)n3ccccc23)cc1	44	65*	21	-12	-17	45*
CN(C)c1ccc(NC(=O)CN2C(=O)c3ccccc3C2=O)cc1	.	7	3	-1	2	16
O=C(c1ccco1)N1N=C(c2cccs2)CC1c1cc([N+](=O)[O-])ccc1O (stereo unspecified)	.	12	-2	2	-9	24
O=C1NCCCC2c3cc(O)c4ccccc4c3OC12N1CCCCC1 (stereo unspecified)	-17	52*	27	.	.	57*
Cc1ccc(/C=C2/Sc3ccc(C(=O)N4CCN(c5ccccn5)CC4)cc3NC2=O)cc1	.	-6	-5	-61*	-37	-12
CCOc1ccc(CN2CCN(CCCc3ccccc3)CC2CCO)cc1 (stereo unspecified)	.	1	2	1	3	14
Cn1cc(/C=C2\SC(=S)N(NC(=O)c3ccccc3Cl)C2=O)c2ccccc21	87*	35*	-171	.	i	17
O=[N+]([O-])c1ccc(Sc2cccc3cccnc23)c2cccnc12	62*	2	1	-14	0	0
CCN1C(=O)/C(=C/C2=Cc3ccccc3OC2C)SC1=S (stereo unspecified)	52*	-29	-24	-1	-66	-50
COC(=O)c1cc(NC(=O)c2ccccc2)c(=O)oc1C/C=N\OCc1ccc(Cl)cc1Cl	-72	14	11	-1	-30	-11
CN1/C(=C\C=C2/SC(=S)N(CC(=O)O)C2=O)C(C)(C)c2ccccc21	-138	36*	-38	?	-313	-13
O=C(O)C1CCc2nc(NCc3ccccc3)nc(NCc3ccccc3)c2C1 (stereo unspecified)	.	.	.	.	4	.
O=C(Nc1ccc(S(=O)(=O)Nc2ncccn2)cc1)c1ccccc1	.	5	-3	2	14	6
Cc1ccc(S(=O)(=O)N2CCOCC2)cc1C(=O)O	-7	5	4	-1	14	4
CCCCn1c(O)c(N=Nc2ccccn2)c2ccccc21	-17	-5	3	-31*	-20	-12
c1cnc2c(-c3cccc4nccn34)cccc2c1	.	.	.	.	-2	.
CC(Sc1nncn1C)C(=O)Nc1ccc2ccccc2c1 (stereo unspecified)	.	.	.	.	2	.
Cc1ccc(N2C(=O)C3CCC(C)(C2=O)C3(C)C)cc1C (stereo unspecified)	-4	38*	7	3	9	-2
COC(=O)[C@H]1Cc2c([nH]c3ccccc23)[C@H](c2ccccc2)N1	.	1	4	2	-5	3
CC(=O)CSc1nc2cc3c(cc2cc1C#N)OCCO3	23	34*	-14	-13	-13	42*
Cc1cccc(C)c1NC(=O)NN=C1CCCCC1	-20	2	-6	-29*	1	-2
SMILES	EBV gp42 inh	Bcl-xL primary	GLD-1 RNA inh	MEX-5 binding	E coli Lon inh	MCL1-BIM inh
COc1ccc(-c2cc(=O)c3c(O)cc(O)cc3o2)cc1	.	0	3	.	-4	4
CC(C)OCCCNC(=O)C(=O)NCCCOC(C)C	6	40*	19	-1	-9	1
CCOC(=O)c1ccc(-c2ccc(C=O)o2)cc1	-11	4	1	-27*	-11	3
O=C1CCCC(O)=C1N=Nc1ccc2c(c1)OCO2	-58	-6	-10	7	-22	-8
Cc1ccc(C(=O)NCCN(C)C)c(C)c1	-2	8	5	1	-3	3
O=Cc1sc([O-])nc1-[n+]1ccc2ccccc2c1	13	47*	22	-6	.	41*
C(=C\c1ccccn1)/c1ccccn1	-4	4	-1	-1	-3	5
COc1ccc(C2C(C(C)=O)=C(C)N=c3s/c(=C\c4cc(C)n(C)c4C)c(=O)n32)c(OC)c1 (stereo unspecified)	92*	-42	-111	-38*	i	-78
O=c1cc2c(=O)oc3cc(O)c(O)oc3c2c(O)c1O	-12	.	.	-84*	-6	.
NS(=O)(=O)c1ccc(-c2cccc(/C=C3\SC(=O)NC3=O)c2)cc1	.	-2	0	-36*	-4	17
O=[N+]([O-])c1cc(/C=N\Nc2nccs2)ccc1O	93*	.	.	-100*	.	.
CC1CN(C(=O)C2CCCC2)C(C)CN1C(=O)C1CCCC1 (stereo unspecified)	-17	1	2	-1	3	12
CCOC(=O)N1CC=C2C(C#N)=C(N)C(C#N)(C#N)[C@H](c3ccccc3OCC)[C@H]2C1	-10	15	17	-4	1	11
O=C(CCN1CCN(c2ccccc2)CC1)N/N=C/c1ccc(O)c(O)c1O	58*	.	.	0	3	.
Cc1noc(/C=C/c2ccc(-c3ccccc3Cl)o2)c1[N+](=O)[O-]	130*	-59	-60	2	-91	-97
CCOC(=O)c1ccc(N2C(=O)C3C(C2=O)C(C(=O)c2ccc(Cl)cc2)N2CCCC32)cc1 (stereo unspecified)	94*	58*	21	-6	-17	36
CCOC(=O)C1CCN(C(=O)C2CC(=O)N(c3ccc4c(c3)OCCO4)C2)CC1 (stereo unspecified)	.	1	-2	1	2	-2
O=C(/C=C/c1ccco1)Nc1cccc2cccnc12	12	51*	30	-7	-1	37
Cc1ccc2cccc(OCc3ccccc3)c2n1	-4	1	-3	-1	-1	0
O=C1Nc2ccc(F)cc2C12Nc1ccccc1-c1nnc(SCc3ccccc3)nc1O2 (stereo unspecified)	-17	8	6	1	-1	-5
CC1=CC(C)(C)Nc2ccc(OC(=O)CN3C(=O)c4ccccc4C3=O)cc21	2	0	3	-1	-2	-3
Oc1[nH]c2ccc(Br)cc2c1N=NC(=S)N1CCOCC1	-14	-7	2	-5	2	2
COc1ccc(N2CCN(CCNC(=O)CCC(=O)NNc3nc4ccccc4c4nc(C)nn34)CC2)cc1	.	3	5	2	-14	-1
COC(=O)CCC(=O)Nc1nccs1	-7	1	5	1	10	1
